Holding throughout (assay): NCI-60 one-dose screen, 48 h (100 = growth as untreated, 0 = no growth, -100 = all killed)
Holding throughout (conditions): 10 µM unless noted

Test [1] deals with MOLT-4 leukemia.
Test [2] deals with SR leukemia.
Test [3] deals with RPMI-8226 leukemia.
Test [4] has as its system OVCAR-8 ovarian.
The subject of test [5] is OVCAR-5 ovarian.
The test system of test [6] is OVCAR-4 ovarian.
Test [7] deals with SK-OV-3 ovarian.
The test system of test [8] is IGROV1 ovarian.
The subject of test [9] is OVCAR-3 ovarian.
The subject of test [10] is HS 578T breast.
The test system of test [11] is NCI/ADR-RES ovarian.
The test system of test [12] is T-47D breast.
Test [13] deals with BT-549 breast.
The test system of test [14] is MDA-MB-435 melanoma.
Test [15] concerns SW-620 colon.
For test [16], the system named is MCF7 breast.
Test [17] concerns HCT-116 colon.
Test [18] concerns HCC-2998 colon.
Test [19] concerns KM12 colon.

Molecules are shown by their SMILES. The panel holds about 83,000 compounds, 20% with a hit somewhere; the sample as a whole holds those more often.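 Note: values are percent growth. 100 is the growth of untreated cells, values between 100 and 0 indicate rising inhibition; between -100 and 0 indicates cell death.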 Unmarked numbers belong to inactive results. The source made the active and inactive calls. The calls were made as follows: active = growth percent below 10; inactive = the rest.

As to `COc1ccc(O)c(CNC(=O)CN2CCCC2=O)c1`, the growth in test [1] is 101%; in test [2], 98.5%; in [3] it was 99.4%; in test [4] it was 106%; in test [5], 95.1%; in [6], 103%. The growth in test [7] was 112%; in test [8], 104%; in [9] it was 103%; in test [10] it was 94%; in test [11] it was 97.8%; in test [12], 99.4%. For the same compound, the growth in [13] was 98.7%; in test [14] it was 101%; in test [15], 101%; in test [16] it was 102%; in test [17], 98.8%; in test [18], 98.6%.
As to `COC(=O)[C@@H](C)C[C@H](Cc1ccccc1)NC(=O)c1csc([C@@H](C[C@H](C(C)C)N(C)C(=O)[C@@H](NC(=O)[C@H]2CCCCN2C)C2CCCCC2)OC(C)=O)n1`, the growth was 3.17% (active) in test [1]; 4.79% (active) in [2]; 4.31% (active) in [3]; 14.6% in [4]; 23.1% in [5]; 36.7% in [6]. Also, the growth in test [7] was -1.95% (active); in [8], 22.3%; in [9], -21.5% (active); in test [10], -6.6% (active); in [11] it was 10.6%; in [12], 39.1%. In addition, the growth in [13] is -11.8% (active); in [14] it was -47.6% (active); in [15], 19.1%; in test [16], 18.3%; in [17], -22.1% (active); in test [18], 10.3%. Further, the growth in [19] is 2.88% (active).
For the compound `COc1cc(C=C2c3ccccc3C(=O)c3ccccc32)ccc1OCCCCOc1cc2c(cc1OC)C(=O)N1CCCC1C=N2` (stereo not given), the growth in test [1] was -53.2% (active); in test [2] it was -84.7% (active); in test [3] it was -10% (active); in [4], -30.4% (active); in test [5], -61.3% (active); in test [6], -41.1% (active). Besides, the growth is -52.4% (active) in test [7]; -85% (active) in [8]; -75.2% (active) in [9]; -25.9% (active) in test [10]; 6.1% (active) in test [11]; -30% (active) in [12]. In addition, the growth in test [13] is -40.2% (active); in [14] it was -57.6% (active); in test [15], -84.4% (active); in [16], -77.1% (active); in [17], -85.3% (active); in [18] it was -94.4% (active). For the same compound, the growth in test [19] is -85.7% (active).
On to `COC(=O)[C@H](Cc1ccccc1)NNC(=O)c1csc([C@@H](C[C@H](C(C)C)N(C)C(=O)[C@@H](NC(=O)[C@H]2CCCCN2C)C2CC2)OC(C)=O)n1`, for which the growth in [1] is 7.86% (active); in [2], 5.77% (active); in [3] it was 7.38% (active); in test [4] it was 24.1%; in [5] it was 32.5%; in test [6], 41.3%. For the same compound, the growth is 19.8% in [7]; 27.4% in test [8]; 4.06% (active) in test [9]; 9.52% (active) in [10]; 32.9% in test [11]; 37.7% in test [12]. For the same compound, the growth in test [13] is -0.476% (active); in test [14], -55.8% (active); in [15], 24.4%; in test [16], 16.3%; in [17] it was 1.19% (active); in [18], 10.8%. In test [19], the growth was 5.13% (active).
In the case of `CC[C@H](C)[C@H](NC(=O)N[C@@H](C)c1ccccc1)C(=O)N(C)[C@H](C[C@@H](OC(C)=O)c1nc(C(=O)N[C@@H](Cc2ccccc2)C[C@H](C)C(=O)OC)cs1)C(C)C`, the growth in [1] was 21.7%; in test [2], 3.11% (active); in [3], 16.1%; in test [4], 11.6%; in test [5], 17.8%; in test [6], 37.1%. Moreover, the growth in test [7] is 36.1%; in [8], 24.1%; in [9], -36.6% (active); in [10], 0.903% (active); in test [11] it was 50%; in [12], 76.7%. In addition, the growth in test [13] is 10.5%; in [14], -41.7% (active); in test [15] it was 16.8%; in test [16], 17.5%; in test [17], 9.92% (active); in test [18], 23.7%. Also, the growth in [19] is 2.6% (active).
Consider `O=C(O)C1C(C(=O)O)C2(Cl)C(Cl)=C(Cl)C1(Cl)C2(Cl)Cl.[Hg]` (stereo not given), for which the growth was 72.6% in test [1]; 60.6% in test [2]; 84% in test [3]; 106% in test [4]; 106% in test [5]; 108% in test [6]. The growth in test [7] is 120%; in test [8], 74.8%; in test [9], 39.8%; in [10], 102%; in [11] it was 102%; in test [12], 58%. The growth is 88.1% in [13]; 99.7% in test [14]; 86.7% in test [15]; 52.2% in [16]; 90.4% in test [17]; 116% in [18]. In addition, the growth in test [19] was 96.7%.
Regarding `C/C=C(\C)C(=O)O[C@@H]1C(O)[C@H]2OC(COC(=O)CCC(=O)CCCCCC[C@H](CCCCC)O[C@@H]3OC(C)[C@H](OC(C)=O)C(O)[C@H]3O2)[C@H]1OC(=O)/C=C/c1ccccc1` (stereo not given in full), the growth in [1] was 37.7%; in [2], -7.08% (active); in test [3], 2.87% (active); in test [4] it was 24%; in test [5], 49.2%; in [6] it was 18%. Also, the growth was 12.1% in [7]; 27.3% in test [8]; 15.4% in [9]; 28.7% in [10]; 38.5% in test [11]; -6.33% (active) in test [12]. For the same compound, the growth in test [13] was 22.1%; in [14], 0.295% (active); in [15], 24.6%; in test [16], 17.6%; in test [17], 8.86% (active); in test [18], 39.3%. Further, in [19], the growth is 16.4%.
Turning to `CCCCN1CCCC[C@@H]1C(=O)N[C@H](C(=O)N(C)[C@H](CCc1nc(C(=O)N[C@@H](Cc2ccccc2)C[C@H](C)C(=O)OC)cs1)C(C)C)[C@@H](C)CC`, the growth in test [1] is 34.7%; in [2], 8% (active); in [3], 28.6%; in test [4], 80.9%; in [5] it was 101%; in test [6], 56.9%. Also, the growth is 49.9% in [7]; 48.9% in test [8]; 13.8% in test [9]; 76% in test [10]; 65.7% in [11]; 44.2% in test [12]. In addition, the growth was 36.4% in test [13]; -30% (active) in [14]; 63.7% in test [15]; 18.5% in test [16]; 31.6% in test [17]; 61.7% in test [18].

These data come from PubChem BioAssay (NCI).
